Sampled rows, rich in hits. Any-hit rate of the full collection: about 3.3%.
TbPYK inhibitor: blocks Trypanosoma brucei pyruvate kinase | Q57TT1 | TbPYK enzyme, Kinase-Glo Plus ATP luminescence, 45 min | Potency, µM (doses to about 76.8 µM), for the others: top-dose activity, negative = inhibition, most hits filed as inhibitors | actives 0.12% (n = 410,000); further: nearly all actives have a fitted effect of over 50% in size
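T. brucei PYK with substrate was exposed to pin-transferred compounds across a concentration series, then started with 130 uM ADP (final). After 45 min at room temperature, Kinase-Glo Plus luminescence was read, normalized and curve-fitted.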
RE007 growth inh: less growth of the S. pombe RE007 Vpr strain; S. pombe RE007 Vpr strain, BacTiter-Glo ATP luminescence, 24 h; Potency, µM (doses to about 92.2 µM), inactives show at the highest dose activity change, negative = less growth, hits mostly inhibitors; actives 0.21% (n = 360,000); AID 651644; active means well fitted falling curve with a large enough effect; inconclusive means small, poorly fitted or top-dose-only effect; inactive means no such curve, though single readings can be large or run the other way; further: nearly all actives have a fitted effect of over 50% in size
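Fission yeast strain RE007, carrying one chromosomally integrated HIV-1 vpr copy, was seeded at OD 0.01 in PMG+AL medium with 23 nL pinned compound. After 24 h at 30 °C and 99% humidity, viability was read by BacTiter-Glo luminescence.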
Sm TGR block: S. mansoni TGR enzyme inhibition; Q962Y6; purified TGR, DTNB reduction, TNB absorbance 405 nm; Potency, µM (top dose mostly 114 µM), inactives show at the top dose activity change, negative = inhibition, hits mostly inhibitors; actives 3% (n = 360,000); AID 485364; further: nearly all actives have a fitted effect of over 60% in size
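Kinetic colorimetric format: TGR-catalysed, NADPH-driven DTNB reduction monitored via TNB absorbance. Enzyme dispensed at 20 nM; compound exposure 15 min at room temperature before reaction start.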
LmPK inh: inhibitors of Leishmania mexicana pyruvate kinase; purified LmPK, Kinase-Glo ATP luminescence, 1 h; AID 1721; Q27686; Potency, µM (doses to about 57.5 µM), for the others: at the highest dose activity change, negative = inhibition, usual class: inhibitors; actives 0.37% (n = 290,000)
Target sequence (Q27686 whole entry, looked up): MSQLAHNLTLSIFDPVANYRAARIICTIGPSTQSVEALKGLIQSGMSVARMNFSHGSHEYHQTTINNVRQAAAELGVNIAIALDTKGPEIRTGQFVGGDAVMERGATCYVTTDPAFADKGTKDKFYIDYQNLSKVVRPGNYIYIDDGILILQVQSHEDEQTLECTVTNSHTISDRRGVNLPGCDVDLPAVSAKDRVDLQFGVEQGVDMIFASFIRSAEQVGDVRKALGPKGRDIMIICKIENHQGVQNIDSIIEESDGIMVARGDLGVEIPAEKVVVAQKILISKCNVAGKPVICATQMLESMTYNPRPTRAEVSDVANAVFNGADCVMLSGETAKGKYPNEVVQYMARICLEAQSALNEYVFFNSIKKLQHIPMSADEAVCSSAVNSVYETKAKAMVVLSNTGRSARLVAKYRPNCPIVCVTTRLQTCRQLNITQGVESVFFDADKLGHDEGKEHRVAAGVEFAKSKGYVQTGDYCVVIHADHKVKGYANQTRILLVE
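Screened at intermediate enzyme activity to detect both inhibitors and activators: LmPK at 0.1 nM, with a 0.5 nM enzyme column as activation reference. PEP 0.5 mM, ADP 0.1 mM; ATP detected by luminescence after 1 h.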
Giardia FBPA inh: inhibitors of Giardia lamblia fructose-1,6-bisphosphate aldolase; purified Giardia FBPA; Potency, µM (doses to about 59.6 µM), without a hit: at the top dose activity, negative = inhibition, hits mostly inhibitors; actives 0.71% (n = 290,000); further: nearly all actives have a fitted effect of over 55% in size
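Giardia FBPA (40 nM reagent) was preincubated 10 min at RT with compound (up to 57.5 uM final), then substrate plus GAPDH/TPI/NAD/arsenate coupling system with diaphorase/resazurin was added; resorufin fluorescence (525/598 nm) was read after 20 min.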
The depositor's hits bear a star; ? = inconclusive; · = not tested or not shown; [ ] = remark or other dose. Unless noted, the call rests on the fitted dose curve; in most records, active means well fitted curve in the direction sought with a large enough effect; inconclusive means small, poorly fitted or top-dose-only effect, or another doubt; inactive means no such curve, though single readings can be large; an effect the other way counts as inactive or inconclusive. On the % scale 0 is the no-effect control and ±100 the full control effect; potency means the concentration at half of the fitted maximal effect.

SMILES	TbPYK inhibitor	RE007 growth inh	Sm TGR block	LmPK inh	Giardia FBPA inh
N#Cc1ccc2c(=O)n(-c3ccccc3)sc2c1	3.2µM*	10µM*	·	·	·
COc1ccc(-c2nc3c(c(SCC(=O)Nc4cc(C)cc(C)c4)n2)Cc2c(CO)cnc(C)c2O3)cc1	-13%	·	3%	·	·
O=C(O)C1=C[C@@H](c2ccccc2)C[C@@H](OCc2ccc(CO)cc2)O1	-10%	10%	?	-1%	0%
CCOC(=O)C1=C(COC(=O)C2CC(=O)N(c3ccc(CC)cc3)C2)NC(=O)NC1C (stereo unspecified)	-3%	-1%	-12%	·	·
Cc1nc([N+](=O)[O-])c(Br)n1CC(=O)c1cccc([N+](=O)[O-])c1	-6%	3%	2µM*	-2%[11.5 µM]	-2%
O=C(CCNS(=O)(=O)c1ccccc1)NCCCSc1ccccc1	3%	0%	-1%	-6%	·
Cc1[nH]c2ccccc2c1NC(=O)CN1CCN(c2cccc(C(F)(F)F)c2)CC1	-2%	-7%	-7%	4%	2%
c1cncc(-c2nnc(-c3cccnc3)nn2)c1	-19%	22µM*	-2%	-27%	?
C[C@@H]1CN([C@@H](C)CO)C(=O)c2cccc(NS(=O)(=O)c3cccs3)c2O[C@H]1CN(C)Cc1ccc(C(F)(F)F)cc1	-8%	14%	·	·	·
Cc1ccc2nc(NC(=S)NC(=O)c3ccc(OC(C)C)cc3)sc2c1	3%	-5%	0.71µM*	13µM*	-16%
CCCN(CCC)CCCNC(=S)Nc1ccc2nc(N3CCN(C)CC3)cc(C)c2c1	1%	-2%	-34%	0%	-10%
CC1CCN(c2ccc(NC(=S)NC(=O)c3ccco3)cc2)CC1	-2%	-4%	?	5%	-9%
CCOC(=O)C1CCN(C(c2cc3ccc(C)cc3[nH]c2=O)c2nnnn2C2CCCCC2)CC1 (stereo unspecified)	2%	13%	10µM*	0%	-14%
CC(C)(C)C(=O)Nc1nc(C2CCCN2S(=O)(=O)c2ccc(Cl)cc2)cs1 (stereo unspecified)	-5%	3%	9%	9%	-4%
O=C(NNC(=O)c1cccc2ccccc12)c1cccc(F)c1	-1%	5%	·	·	·
Cc1cc(Cl)ccc1-n1c(CCC(=O)O)ccc1-c1cccs1	-5%	·	28µM*	·	·
O=[N+]([O-])c1ccc(NC(=S)N/C(=N/CS(=O)(=O)c2ccccc2)c2ccccc2)cc1	-4%	-9%	20µM*	0%	1%
COCCN(C)Cc1cn(-c2ccc(F)cc2F)nc1-c1ccccc1C	-3%	-7%	5µM*	0%	?
Cc1cc(C)c(C#N)c(SCc2[nH]nc3c2C(c2ccc(F)cc2)C(C#N)=C(N)O3)n1 (stereo unspecified)	1%	-5%	-34%	7%	-5%
CC1=CC(=O)C=C(C)C1=NOc1ccccc1[N+](=O)[O-]	-14%	-11%	28µM*	-5%	-29%
Cc1ccc(-c2cc(C(=O)NCCN3CCOCC3)c3ccccc3n2)o1	-11%	-5%	45µM*	-3%	0%
Cc1cc(N=NC(=O)c2ccccc2)ccc1O	-17%	5%	11µM*	-5%	?
COc1cc(/C=C/C(=O)O)cc(S(=O)(=O)NCc2ccco2)c1OC	-12%	-3%	32µM*	7%	-5%
O=C(CCn1c(=O)oc2ccccc21)n1c(=O)oc2ccccc21	0%	20%	16µM*	4%	1%
COC(=O)c1ccc(NC(=O)c2nn(C)c3c2COc2ccccc2-3)cc1	5%	·	?	·	·
Cc1cc(/C=N/NC(N)=S)c(C)n1-c1ccc(Br)cc1	-6%	26%	-23%	5%	-12%
CC(C)(CC(=O)O)CC(=O)O	0%	16%	-19%	0%	-1%
Cc1c(C(=O)N2CCN(CCc3ccccn3)CC2)oc2ccc(Cl)cc12	-3%	-12%	5%	1%	?

From PubChem
